Source: PubChem BioAssay (NCATS)
Records with an inconclusive call do not appear. Entries that show only a call come without a potency. A number with no mark means an inactive call. Active and inactive are the calls of the source. The call rests on the fitted dose curve; in most records, active means well fitted curve in the direction sought with a large enough effect; inconclusive means small, poorly fitted or top-dose-only effect, or another doubt; inactive means no such curve, though single readings can be large; an effect the other way counts as inactive or inconclusive.

Key:
[1] = Primary qHTS for inhibitors of nuclear receptor binding SET domain protein 2 (NSD2) in an RCH-ACV wild type WT cells (2C) (AID 1645877); further: nearly all actives have a fitted effect of over 70% in size; further: potency means the concentration at half of the fitted maximal effect
[2] = target: Glutathione peroxidase 1 (Homo sapiens) (UniProt P07203); experiment: Primary qHTS Assay for Inhibitors of Recombinant Selenoprotein Glutathione Peroxidase 1 (GPX1) (AID 1845191); further: nearly all actives have a fitted effect of over 65% in size
Outline: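 NADPH consumption tracked by fluorescence at 340/450 nm between t=0 and t=15 min, room temperature. Final mix: 10 nM GPX1, 100 nM glutathione reductase, 1 mM GSH, 0.5 mM NADPH, 0.5 mM cumene hydroperoxide, 0.01% BSA; 30 min compound–enzyme preincubation.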

[3] = target: Phospholipid hydroperoxide glutathione peroxidase GPX4 (Homo sapiens) (UniProt P36969); experiment: Primary qHTS Assay for Inhibitors of Recombinant Selenoprotein Glutathione Peroxidase 4 (GPX4) (AID 1845192); further: nearly all actives have a fitted effect of over 65% in size; on activity change, negative = inhibition: series mostly up to about 50 µM
Outline: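 NADPH consumption followed by fluorescence at 340/450 nm, t=0 and after 15 min at room temperature. Reaction started with cumene hydroperoxide (0.5 mM final) after 30 min compound–GPX4 preincubation; final 200 nM GPX4, 100 nM GR, 1 mM GSH, 0.5 mM NADPH.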

Chain of Phospholipid hydroperoxide glutathione peroxidase GPX4 (Homo sapiens) (P36969 whole entry, looked up): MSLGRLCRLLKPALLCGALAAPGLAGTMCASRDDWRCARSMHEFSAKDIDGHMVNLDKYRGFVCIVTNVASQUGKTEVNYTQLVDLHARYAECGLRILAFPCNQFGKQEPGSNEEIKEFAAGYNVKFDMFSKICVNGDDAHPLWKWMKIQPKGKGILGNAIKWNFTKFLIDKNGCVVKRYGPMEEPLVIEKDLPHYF
Chain of Glutathione peroxidase 1 (Homo sapiens) (P07203 whole entry, looked up): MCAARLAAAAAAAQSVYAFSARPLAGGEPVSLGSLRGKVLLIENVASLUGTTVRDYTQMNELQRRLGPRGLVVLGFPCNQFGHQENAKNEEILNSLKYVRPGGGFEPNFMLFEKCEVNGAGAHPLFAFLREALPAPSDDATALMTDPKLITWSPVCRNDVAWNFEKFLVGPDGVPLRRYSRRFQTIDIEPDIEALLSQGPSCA

Compound | Potency [1] | Potency [2] | Potency [3] | activity change, negative = cell killing [1] | outcome [2] | activity change, negative = inhibition [3]
CCC1NC(=O)C2C(Cl)C(Cl)CN2C(=O)C(C(C)O)NC(=O)CC(c2ccccc2)NC(=O)C(CO)NC1=O (stereo not drawn) | inactive | inactive | inactive |  |  | 
CCN1C[C@]2(COC)[C@H](O)C[C@H](OC)[C@]34[C@@H]5C[C@]6(O)[C@H](OC(=O)c7ccccc7)[C@@H]5[C@@](O)([C@H]([C@H](OC)[C@H]23)[C@@H]14)[C@@H](O)[C@@H]6OC | inactive | inactive | inactive |  |  | 
Clc1ccc(N2C[C@H]3CC[C@@H](C2)N3)nn1 | inactive | inactive | inactive |  |  | 
CN(C)CCc1c[nH]c2ccc(CN3CCN(C)S3(=O)=O)cc12 | inactive | inactive | inactive |  |  | 
CN1[C@@H]2CC[C@H]1CC(OC(=O)C1C=Nc3ccccc31)C2 (stereo partly drawn) | inactive | inactive | inactive |  |  | 
CN1C(=O)c2ccccc2NC(=O)C1Cc1ccccc1 (stereo not drawn) | inactive | inactive | inactive |  |  | 
Oc1ccc2c3c1O[C@H]1[C@H](N(CCCl)CCCl)CC[C@@]4(O)[C@@H](C2)N(CC2CC2)CC[C@]314 |  |  |  | -7.37% [at 9.23 µM] | inactive [at 9.52 µM] | -3.35% [at 9.73 µM]
CC(C)=C1CC[C@]23CO[C@H](C2)[C@@](O)(C(=O)O)CCC13 (stereo partly drawn) | inactive | inactive | inactive |  |  | 
C[C@]12CC[C@H]3[C@@H]([C@H](O)CC4=CC(=O)CC[C@@]43C)[C@@H]1CC[C@@H]2O | inactive | inactive | inactive |  |  | 
COCC1OC(=O)c2coc3c2C1(C)C1=C(C3=O)C2CCC(=O)C2(C)CC1O (stereo not drawn) | inactive | inactive | inactive |  |  | 
C/C=C(\C)C(=O)OC1CC2C(CC=C3CC(OC4CC(OC)C(OC5CC(OC)C(OC6OC(C)C(OC7OC(CO)C(O)C(O)C7O)C(OC)C6O)C(C)O5)C(C)O4)CCC32C)C2(O)CCC(C(C)=O)C12C (stereo not drawn) |  | inactive | inactive | -1.79% [at 9.23 µM] |  | 
COC1CC(O[C@H]2CC[C@@]3(C)C(=CCC4C3C(O)[C@@H](O)[C@]3(C)[C@@H](C(C)=O)CC[C@]43O)C2)OC(C)C1OC1CC(OC)C(OC2OC(C)C(O)C(O)C2O)C(C)O1 (stereo partly drawn) |  | inactive | inactive | -4.48% [at 9.23 µM] |  | 
CC[C@H]1CN2CC[C@H]1C[C@@H]2[C@@H](O)c1ccnc2ccc(OC)cc12 | inactive | inactive | inactive |  |  | 
CCCN1CCO[C@H]2c3cc(O)ccc3OC[C@@H]21 | inactive | inactive | inactive |  |  | 
OCCCCC#Cc1cncc(OC[C@@H]2CCN2)c1 | inactive | inactive | inactive |  |  | 
COC(=O)C12C(=O)C(C)(O)C(=O)C1(C)C(C)=CC1C34CCC(OC3=O)C(C)(CO)C4CCC12C (stereo not drawn) | inactive | inactive | inactive |  |  | 

Compound | Potency [1] | Potency [2] | Potency [3] | activity change, negative = cell killing [1] | outcome [2] | activity change, negative = inhibition [3]
COC1CC(OC2CCC3(C=O)C(CCC4C3CCC3(C)C(C5=CC(=O)OC5)CCC43O)C2)OC(C)C1OC1OC(CO)C(O)C(O)C1O (stereo not drawn) | 0.153 µM (active) | inactive | inactive |  |  | 
COc1cc(CCNCc2ccccc2O)c(OC)cc1C#N | inactive | inactive | inactive |  |  | 
CC1=C2C(=O)C3[C@@H](CC=C4C[C@@H](O)CC[C@@]43C)[C@@H]2CC[C@]12O[C@@H]1C[C@H](C)CN[C@H]1[C@H]2C (stereo partly drawn) | inactive | inactive | inactive |  |  | 
CCC(C)(OC(C)=O)C(=O)O[C@H]1[C@H](OC(C)=O)C[C@@H]2[C@@](C)([C@@H]3C[C@H]4C=CO[C@H]4O3)[C@H](C)C[C@H](OC(C)=O)[C@@]2(COC(C)=O)[C@@]12CO2 (stereo partly drawn) | inactive | inactive | inactive |  |  | 
C/C=C(\C)C(=O)O[C@H]1[C@H](OC(C)=O)[C@]2(CO)[C@H](O)[C@H](O)[C@]3(C)C(=CCC4[C@@]5(C)CC[C@H](O[C@@H]6O[C@H](C(=O)O)[C@@H](O)[C@H](O[C@@H]7OC[C@H](O)[C@H](O[C@@H]8OC[C@H](O)[C@H](O)[C@H]8O)[C@H]7O)[C@H]6O[C@@H]6O[C@H](CO)[C@@H](O)[C@H](O)[C@H]6O)C(C)(C)C5CC[C@]43C)[C@@H]2CC1(C)C (stereo partly drawn) |  |  |  | 2.35% [at 9.23 µM] | inactive [at 9.52 µM] | 2.03% [at 9.73 µM]
C[C@]12CC[C@H]3[C@@H](CC[C@@]45O[C@@H]4C(O)=C(C#N)C[C@]35C)[C@@H]1CC[C@@H]2O | 13.2 µM (active) | inactive | inactive |  |  | 
C[C@@]1(C(=O)O)CC[C@]2(C)CC[C@]3(C)C4=CC(=O)c5cc(O)c(O)cc5[C@]4(C)CC[C@@]3(C)[C@@H]2C1 | inactive | inactive | inactive |  |  | 
C=C[C@H]1CN2CC[C@H]1C[C@@H]2[C@@H](O)c1ccnc2ccccc12 | inactive | inactive | inactive |  |  | 
O=C1C[C@@H]2OCC=C3CN4CC[C@]56c7ccccc7N1[C@H]5[C@H]2[C@H]3C[C@H]46 | inactive | inactive | inactive |  |  | 
C[C@@H]1C(=O)O[C@H]2[C@H](O)[C@@]34[C@@H]5OC(=O)[C@@]3(O[C@@H]3OC(=O)[C@@H](O)[C@@]34[C@H](C(C)(C)C)[C@H]5O)[C@@]12O | inactive | inactive | inactive |  |  | 
CCc1[nH]c2ccc(OC)cc2c1CCN(C)C | inactive | inactive | inactive |  |  | 
C=C1[C@@H]2CC[C@@]3(C)[C@H](c4ccoc4)OC(=O)C[C@]13O[C@H]1CC(=O)C(C)(C)[C@H](C(OC(C)=O)C(=O)OC)[C@]12C (stereo partly drawn) | inactive | inactive | inactive |  |  | 
CN1C(=O)N(c2ccc(C#N)c(C(F)(F)F)c2)C(=O)[C@]1(CO)c1ccccc1 | inactive | inactive | inactive |  |  | 
C[C@@]12C[C@@H](c3ccoc3)OC(=O)C1CC[C@]1(C)[C@H]2[C@H]2C=C[C@]1(O)C(=O)O2 (stereo partly drawn) | inactive | inactive | inactive |  |  | 
CC(=O)OC1CC(O)C(C)(C)C2CC(OC(C)=O)C3(C)C(CCC4(C)C(c5ccoc5)C(=O)C5OC543)C12C (stereo not drawn) | inactive | inactive | inactive |  |  | 
